This is a sample that favours compounds with a hit; in the whole collection about 3.3% have one here.
HCV inhibitor: qHTS Assay for Inhibitors of Hepatitis C Virus (HCV); Huh7.5.1 HCVcc-Cre infection, luciferase reporter, 44 h; Potency, µM (titrated, usually from 41.8 µM), actives largely listed as inhibitors; 340,000 tested, 3.4% active; AID 651820, 2012; active means well fitted inhibition curve with a large enough effect; inconclusive means small, poorly fitted or top-dose-only effect, or another doubt; inactive means no such curve, though single readings can be large or run the other way
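Compounds are dispensed onto cells plated 4 h earlier at 1,000 per well, with HCVcc-Cre virus (about 0.5 moi) added next. Following 44 h of culture, luminescent signal is measured for 15 sec after 15 min with substrate at room temperature.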
Vaccinia Venus: qHTS for Stage-Specific Inhibitors of Vaccinia Orthopoxvirus: Venus Reporter Primary qHTS; Vaccinia virus Venus reporter expression, fluorescence; Potency, µM (series often up to 36.5 µM), hits mostly inhibitors; 330,000 tested, 0.46% active; calls by dose curve; tested in A549 cells; further: nearly all actives have a fitted effect of over 30% in size
Vaccinia mCherry: qHTS for Stage-Specific Inhibitors of Vaccinia Orthopoxvirus: mCherry Reporter Primary qHTS. Vaccinia virus mCherry reporter infection, fluorescence. Potency, µM (highest dose often 36.5 µM), hits mostly inhibitors. 310,000 tested, 0.63% active; calls by dose curve; tested in A549 cells; further: nearly all actives have a fitted effect of over 35% in size
Large screens that a line does not name were inactive; ! = a repeat was not active.

Cc1ccccc1OC(=O)CSc1nnc(-c2cccs2)o1	none (no result: HCV inhibitor)
CCc1ccc(C(=O)NNC(=O)c2cccc(S(=O)(=O)N3CCN(C)CC3)c2)cc1	none
Cc1cc(CN2CCCC(C(=O)Nc3cccc(-n4cccn4)c3)C2)cc(C)c1O (stereo not drawn)	HCV inhibitor 13µM
COc1ccc(Br)cc1C1NC(c2ccc3c(c2)OCO3)=CC(c2ccccc2O)N1 (stereo not drawn)	none (no result: HCV inhibitor)
c1ccc2c(N3CCOCC3)nc(-c3ccncc3)nc2c1	HCV inhibitor inconclusive (no result: Vaccinia mCherry)
CCOc1ccc(C(=O)NCC(=O)NCC(c2ccc(OC)cc2)N2CCOCC2)cc1OCC (stereo not drawn)	none
Cc1cc(N/N=C/c2ccc(O)c(C)c2O)nc(-c2ccccc2O)n1	HCV inhibitor inconclusive, Vaccinia Venus 13µM, Vaccinia mCherry 10µM
CN(Cc1cnc2nc(N)nc(N)c2n1)c1ccc(C(=O)NC(CCC(=O)O)C(=O)O)c2ccccc12 (stereo not drawn)	Vaccinia Venus inconclusive, Vaccinia mCherry 3.16µM
Cc1ccc(OCCn2cc(C(=O)c3ccco3)c3ccccc32)cc1C	none (no result: HCV inhibitor)
c1ccc(CNc2nc(-c3cccs3)nc3ccccc23)cc1	HCV inhibitor inconclusive
COc1cc2c(cc1NC(=S)Nc1cccc3ccccc13)oc1ccccc12	HCV inhibitor 2.5µM (no result: Vaccinia mCherry)
Cc1ccc2nc(N3CCN(C(=O)c4ccco4)CC3)c3nncn3c2c1	none
Cc1cc(Cl)ccc1NC(=O)COC(=O)c1cc([N+](=O)[O-])ccc1N1CCOCC1	HCV inhibitor 2.51µM
COc1ccccc1CCNC(=O)c1cc(C2CC2)nc2c1cnn2C(C)C	HCV inhibitor 8.91µM
C[C@H](CCC(=O)O)[C@H]1CC[C@H]2[C@@H]3CC[C@@H]4C[C@H](O)CC[C@]4(C)[C@H]3C[C@H](O)[C@]12C	none
C/C(CC(=O)Nc1ccc(Cl)c(C(F)(F)F)c1)=N\NC(=O)c1cccc(O)c1	none
Cc1nc2ncnn2c(Nc2ccc3c(c2)OCO3)c1Cc1ccccc1	none (no result: Vaccinia Venus, Vaccinia mCherry)
COc1cccc(NC(=O)C(=O)NCCC2CCCCN2S(=O)(=O)c2ccccc2)c1 (stereo not drawn)	HCV inhibitor 3.98µM
O=C(Nc1ccc([N+](=O)[O-])cc1)Nc1ccc(N2CCOCC2)c2nonc12	Vaccinia Venus 10µM, Vaccinia mCherry inconclusive
Cn1ccnc1SCC(=O)Nc1cc(F)ccc1F	none
COc1ccc(NS(=O)(=O)c2cccc(C(=O)N3CCN(Cc4cc(OC)ccc4OC)CC3)c2)cc1	HCV inhibitor inconclusive
Cc1nc(NC2=NCN(CCCN3CCOCC3)CN2)nc2c(C)cccc12	HCV inhibitor 7.08µM
CCOC(=O)c1c(NC(=O)CN2CCN(S(=O)(=O)c3cc(Cl)ccc3Cl)CC2)sc(C(=O)N(C)C)c1C	HCV inhibitor 11µM (no result: Vaccinia Venus, Vaccinia mCherry)
COc1ccc(C2=NS(=O)(=O)N(C)C(C(=O)N3CCc4ccccc4C3)=C2)cc1OC	HCV inhibitor 10µM
CN1CCCN(S(=O)(=O)c2cccc(C#N)c2)CC1	none (no result: Vaccinia Venus, Vaccinia mCherry)
O=C(c1cccnc1)C1CCCN(Cc2ccc3c(c2)CN(C(=O)c2cn4ccccc4n2)CCO3)C1 (stereo not drawn)	none (no result: HCV inhibitor)
CCC1CCCCN1C(=O)CCC(=O)Nc1nnc(C(F)(F)F)s1 (stereo not drawn)	none (no result: Vaccinia Venus, Vaccinia mCherry)
O=C(NCC1CCCN1S(=O)(=O)c1cccs1)C(=O)Nc1ccccc1Cl (stereo not drawn)	none
O=[N+]([O-])c1ccc(-c2nc(NCC3CCCO3)c3ccccc3n2)cc1 (stereo not drawn)	HCV inhibitor inconclusive, Vaccinia Venus inconclusive
COc1ccccc1Cn1nc(C(=O)O)c2ccccc2c1=O	none
O=C(CSCC(=O)N1CCCCC1)Nc1nc(-c2ccc(Cl)s2)cs1	Vaccinia Venus inconclusive, Vaccinia mCherry inconclusive
Cc1ccc(C)c(NC(=O)C2CCCN(c3nc4ccccc4s3)C2)c1 (stereo not drawn)	none (no result: HCV inhibitor)
CN(CCc1ccccc1)C(=O)c1ccc(NC(=O)Cc2ccc(NC(=O)C3CCN(C(=O)CCc4ccccc4)CC3)cc2)cc1	HCV inhibitor 25µM, Vaccinia Venus inconclusive, Vaccinia mCherry inconclusive
Cc1ccc(-c2cn(-c3cccc(Cl)c3)c(S(=O)(=O)CC(=O)Nc3cccc(C)c3)n2)cc1	none (no result: HCV inhibitor)
C=C(C)COc1ccc(-c2n[nH]c(C)c2-c2ccc(OC)cc2)c(O)c1	HCV inhibitor inconclusive, Vaccinia Venus 10µM (no result: Vaccinia mCherry)
CC(=O)c1ccc(OCC(O)CN2CCN(S(=O)(=O)c3c(C)c(C)cc(C)c3C)CC2)cc1 (stereo not drawn)	HCV inhibitor 12.6µM
Cc1cc(C)nc(NC(N)=NCCc2c[nH]c3ccccc23)n1	HCV inhibitor 10µM, Vaccinia Venus inconclusive, Vaccinia mCherry inconclusive
Cc1cc(/N=C/C=C2/N(C)c3ccccc3C2(C)C)n(CCC#N)n1	HCV inhibitor inconclusive
Cc1cc(Oc2ccc(Cl)cc2)nc(-c2ccccc2O)n1	none (no result: Vaccinia mCherry)
CCOC(=O)c1c(NC(=O)COC(=O)c2ccc(Cl)nc2)sc(C(=O)N(C)C)c1C	none
O=c1c2ccccc2nc(SCc2ccccc2Cl)n1Cc1ccccc1	none (no result: Vaccinia Venus, Vaccinia mCherry)
COc1ccc(Cl)cc1NC(=O)c1cc(S(=O)(=O)N(C)Cc2ccccc2)ccc1F	none (no result: HCV inhibitor)
c1ccc(Nc2nc(-c3ccccn3)cs2)cc1	HCV inhibitor inconclusive
Cc1cccc(Nc2c3c(nc4ccccc24)CCC3)c1	HCV inhibitor inconclusive
COc1ccccc1NC(=O)Cn1nc(-c2ccc(Cl)cc2)c2ccccc2c1=O	HCV inhibitor 10µM
CC(C)Cn1c(=O)c2c(nc3n2CCCN3CCc2ccccc2)n(C)c1=O	HCV inhibitor 10µM, Vaccinia Venus inconclusive (no result: Vaccinia mCherry)
COc1cc2c(cc1NCc1ccccn1)oc1ccccc12	HCV inhibitor inconclusive
C=CCC[C@@H](Cc1ccc(F)cc1)C(=O)OCCNC(=O)[C@@H](CC=C)CC(=O)N(CCO)Cc1ccccc1	HCV inhibitor 10µM, Vaccinia Venus inconclusive
Cc1ccc(OCC(O)CNC2CCCC2)c(C)c1 (stereo not drawn)	none (no result: Vaccinia Venus, Vaccinia mCherry)
COc1cccc(N=Nc2c(N)[nH]n3c(=O)cc(-c4ccccc4)nc23)c1	none (no result: Vaccinia mCherry)
CC(C)c1nc(N2CCN(C(=O)c3ccco3)CC2)c(C#N)c2c1COC(C)(C)C2	HCV inhibitor inconclusive
COc1ccc(Cn2c(CO)cnc2SCC(=O)Nc2cccc(NC(C)=O)c2)cc1	none (no result: Vaccinia Venus, Vaccinia mCherry)
CCOC(=O)Cc1csc(NC(=O)Nc2ccc(OC(F)(F)F)cc2)n1	HCV inhibitor 10µM
CCCCOC(=O)c1cccc(NC(=O)/C=C/c2ccccc2Cl)c1	none (no result: HCV inhibitor)
CCOC(=O)/C=C/C(=O)Nc1cccc([N+](=O)[O-])c1	HCV inhibitor inconclusive
COc1ccc(OC)c(C2=Nn3c(nnc3-c3ccncc3)SC2)c1	none
CC(=O)N1CCc2c(sc(NC(=O)CSc3ccccc3)c2-c2nc3ccccc3s2)C1	none (no result: HCV inhibitor)
O=C(Nc1ccccc1Br)c1ccc(N2CCCC2=O)cc1	none
CCOc1ccc(/C=C/c2ccc3ccccc3[n+]2C)cc1OCC	none (no result: HCV inhibitor)
COCc1cc(C)nc(SCC(=O)Nc2cc3c(cc2C#N)OCO3)c1C#N	HCV inhibitor 10µM
Nc1nc(=S)c2[nH]cnc2[nH]1	HCV inhibitor 1.3µM, Vaccinia Venus inconclusive, Vaccinia mCherry inconclusive
CCOc1ccc(-c2cc(C(=O)NCCCn3ccnc3)c3cc(Br)ccc3n2)cc1	HCV inhibitor 10µM, Vaccinia Venus inconclusive, Vaccinia mCherry inconclusive
CN(C(=O)COc1ccccc1C(=O)Nc1ccccc1)c1ccccc1	none (no result: HCV inhibitor)
COc1ccc(CCNc2oc(Cc3cccc4ccccc34)nc2C#N)cc1OC	HCV inhibitor 7.9µM, Vaccinia Venus inconclusive (no result: Vaccinia mCherry)
COc1ccc(NS(=O)(=O)c2cc(C)ccc2NC(=O)c2cc(C)oc2C)cc1	HCV inhibitor 13µM!, Vaccinia Venus inconclusive (no result: Vaccinia mCherry)

Bioassay records deposited in PubChem BioAssay by National Center for Advancing Translational Sciences (NCATS).
